# Measurements as given in PubChem BioAssay AID1224855 (National Center for Advancing Translational Sciences (NCATS), 2016).
# Results filed as inconclusive are left out. Values without a mark were called inactive. Active and inactive are the calls of the source. The call rests on the fitted dose curve; in most records, active means well fitted inhibition curve with a large enough effect; inconclusive means small, poorly fitted or top-dose-only effect; inactive means no such curve, though single readings can be large or run the other way.
# Test: Confirmation assay for measurement of the activity of small molecule inhibitors on Zika virus induced Caspase-3 activity in human iPSC derived neural progenitor cells (hNPCs)
# Conditions: hNPC ZIKV-induced caspase-3/7, Caspase-Glo luminescence, 6 h; series mostly up to 46.1 µM; activity, negative = inhibition: at the top concentration
# Outline: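 In this cell-based assay, neural progenitor cells derived from human iPSCs were infected for 6 h with ZIKV (2 FFU/cell) one hour after compound addition, and caspase activity was quantified as luminescence.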
Compound,"activity, negative = inhibition",Potency
CC(C)OC(=O)CCCC=CC[C@@H]1[C@H](C=C[C@@H](O)COc2cccc(C(F)(F)F)c2)[C@H](O)C[C@@H]1O,-13.3%,
COc1cc(NC(C)CCCN)c2ncccc2c1 (centres undefined),18.4%,
CC1=C(CO)C(=O)O[C@@H]([C@@H](C)[C@H]2CC[C@H]3[C@@H]4C[C@H]5O[C@]56[C@@H](O)C=CC(=O)[C@]6(C)[C@@H]4CC[C@]23C)C1,-16.7%,
O=c1c(-c2ccc(O)cc2)coc2cc(O)ccc12,,13.8 µM (active)
CN(C)c1ccc(N=NS(=O)(=O)O)cc1,-26.5% [at 88.3 µM],
CC(O)=C(C#N)C(=O)Nc1ccc(C(F)(F)F)cc1,,0.774 µM (active)
O=S(=O)(O)c1ccc2nc(-c3ccccc3)[nH]c2c1,,1.23 µM (active)
CC(C(=O)O)c1ccc(-c2ccccc2)c(F)c1 (centres undefined),-7.07%,
Cc1ccc(O)c(N=Nc2ccccc2)n1,,1.23 µM (active)
O=C1NC(=O)C(=Cc2ccc(-c3ccc(F)cc3)o2)S1,,9.75 µM (active)
CC(=C(CCOC(=O)C(C)C)SSC(CCOC(=O)C(C)C)=C(C)N(C=O)Cc1cnc(C)nc1N)N(C=O)Cc1cnc(C)nc1N,-2.44%,
O=C(O)Cc1ccc(-c2ccccc2)cc1,-18.7%,
COc1ccc(CC2=NN3C([C@@H](CCc4ccccc4)[C@@H](C)O)=NC(C)C3C(=O)N2)cc1OC (some centres undefined),8.66%,
O=C1c2ccccc2-[n+]2ccc3c([nH]c4ccccc43)c21,,9.75 µM (active)
O=C(Nc1ccc(OC(F)(F)F)cc1)c1sccc1NCc1ccnc2ccccc12,,6.15 µM (active)
O=C(/C=C/c1ccc(O)cc1)c1ccc(O)cc1O,,1.73 µM (active)
CC(=O)OC(C)OC(=O)C(C)c1ccc(-c2ccccc2)c(F)c1 (centres undefined),-22.6%,

Compound,"activity, negative = inhibition",Potency
CCN1CCC(n2cc(CNc3cc(Cl)c4ncc(C#N)c(Nc5ccc(F)c(Cl)c5)c4c3)nn2)CC1,37.8%,
NC(=O)c1cccc2[nH]c(-c3ccc([C@H]4CCCN4)cc3F)nc12,,13.8 µM (active)
Cc1csc(NC(=O)c2sc3nc4c(c(C(F)(F)F)c3c2N)CCC4)n1,,15.5 µM (active)
O[C@@H](COc1cccc2ncccc12)CN1CCN(C2c3ccccc3[C@@H]3[C@H](c4ccccc42)C3(F)F)CC1 (some centres undefined),39.1%,
CS(=O)(=O)c1ccc(-c2cn3ccccc3n2)cc1,,3.88 µM (active)
Cc1nc(N)sc1-c1ccnc(Nc2ccc(N3CCOCC3)cc2)n1,-17.9%,
c1ccc2[nH]c(-c3cscn3)nc2c1,,9.75 µM (active)
CN(C)CCCSc1ccccc1NC(=O)/C=C/c1ccccc1,,17.3 µM (active)
O=C(Oc1ccccc1)c1cccc(C(=O)Oc2ccccc2)c1,,3.98 µM (active)
CNC1[C@H](O)C(O[C@@H]2C(O)C(O[C@H]3O[C@H]([C@@H](C)NC)CC[C@H]3N)[C@@H](N)C[C@H]2N)OC[C@]1(C)O (some centres undefined),3.84%,
O=C(Nc1cc2cc[nH]c2cn1)c1ccccc1,,3.46 µM (active)
CO[C@H]1C(=O)[C@]2(C)[C@@H](OC)C[C@H]3OC[C@@]3(OC(C)=O)[C@H]2[C@H](OC(=O)c2ccccc2)[C@]2(O)C[C@H](OC(=O)[C@H](O)[C@@H](NC(=O)OC(C)(C)C)c3ccccc3)C(C)=C1C2(C)C,69.4%,
Nc1ccc2c(c1)CN1C(=O)c3ccccc3C1=N2,,1.9 µM (active)
O=C(C=CC=Cc1ccc2c(c1)OCO2)N1CCCCC1,,13.8 µM (active)
C[C@@H](O[C@H]1OCCN(Cc2n[nH]c(=O)[nH]2)[C@@H]1c1ccc(F)cc1)c1cc(C(F)(F)F)cc(C(F)(F)F)c1,31.4%,
Cc1nc(-c2ccc(OCC(C)C)c(C#N)c2)sc1C(=O)O,,3.88 µM (active)
COc1ccc(-c2cc(=O)c3c(O)cc(O)cc3o2)cc1O,,9.75 µM (active)
